Measurements: PubChem BioAssay (EPA / NIEHS)
Calls of active or inactive are those of the source. The calls were made as follows: active = hit-call score of the fitted dose curve at least 0.9, where 1 is the maximum; inactive = score below 0.9.

Tests used:
Conditions in all cases: mRNA level, 48 h; actives raise or lower the signal
[1] = read-out: Lipase C (LIPC), LIPC (gene 3990); assay: LTEA_HepaRG_LIPC: Life Technologies and Expression Analysis (LTEA) Assay for Lipase C (LIPC) using HepaRG (AID 2283514)
Summary of the method: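 Read-out is LIPC transcript level by TaqMan qRT-PCR, normalized to three housekeeping genes, after 48 h chemical treatment of human HepaRG liver cells. Curves span eight concentrations topping at 100 uM; activity in either direction scored relative to 0.5% DMSO.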

[2] = read-out: Lipoprotein lipase (LPL), LPL (gene 4023); assay: LTEA_HepaRG_LPL: Life Technologies and Expression Analysis (LTEA) Assay for Lipoprotein lipase (LPL) using HepaRG (AID 2283515)
Summary of the method: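 Read-out is LPL transcript level by qRT-PCR, normalized to three housekeeping genes and fitted bidirectionally against the DMSO control. Human HepaRG cells received chemicals for 48 h at up to 100 uM.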

[3] = read-out: MicroRNA 122 (MIR122), gene 406906; assay: LTEA_HepaRG_MIR122: Life Technologies and Expression Analysis (LTEA) Assay for MicroRNA 122 (MIR122) using HepaRG (AID 2283516); also: the transcript read is the microRNA miR-122
Summary of the method: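 Differentiated human HepaRG cells were exposed 48 h in serum-free induction medium to eight half-log concentrations (top 100 uM, 0.5% DMSO). Transcript level was measured by TaqMan qRT-PCR, normalized to ACTB, GAPDH and POLR2A, and fitted bidirectionally versus DMSO.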

[4] = read-out: matrix metalloproteinase-10 (MMP10), MMP10 (gene 4319); assay: LTEA_HepaRG_MMP10: Life Technologies and Expression Analysis (LTEA) Assay for matrix metalloproteinase-10 (MMP10) using HepaRG (AID 2283517)
Summary of the method: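 Gain or loss of MMP10 mRNA is fitted relative to the 0.5% DMSO vehicle. The human hepatic line HepaRG receives a 48-hour serum-free exposure, in duplicate, with a maximum concentration of 100 uM.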

MYC, MYC (gene 4609) = assay: LTEA_HepaRG_MYC: Life Technologies and Expression Analysis (LTEA) Assay for MYC using HepaRG (AID 2283518)
Summary of the method: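 Cells are thawed, plated and cultured 48 h, then treated for 48 h with test chemicals (eight half-log concentrations from 100 uM, 0.5% DMSO vehicle). RNA is isolated and MYC expression quantified by qRT-PCR against three housekeeping genes.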

[5] = read-out: matrix metalloproteinase-3 (MMP3), MMP3 (gene 4314); assay: LTEA_HepaRG_MMP3: Life Technologies and Expression Analysis (LTEA) Assay for matrix metalloproteinase-3 (MMP3) using HepaRG (AID 2283519)
Summary of the method: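 HepaRG, human; 48 h dosing, 8 conc. (max 100 uM, half-log), duplicate, 0.5% DMSO. Readout: MMP3 transcript by Fluidigm TaqMan qRT-PCR, ACTB/GAPDH/POLR2A-normalised. Gain or loss fitted vs DMSO.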

[6] = read-out: Paternally Expressed 10 (PEG10), PEG10 (gene 23089); assay: LTEA_HepaRG_PEG10: Life Technologies and Expression Analysis (LTEA) Assay for Paternally Expressed 10 (PEG10) using HepaRG (AID 2283520)
Summary of the method: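 Differentiated HepaRG cells, plated 48 h then switched to serum-free induction medium, were exposed in duplicate for 48 h to eight half-log concentrations topping at 100 uM in 0.5% DMSO. PEG10 mRNA was quantified by TaqMan qRT-PCR, normalised to ACTB, GAPDH and POLR2A.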

[7] = read-out: Nuclear factor NF-kappa-B p105 subunit (Homo sapiens) (UniProt P19838); assay: LTEA_HepaRG_NFKB1: Life Technologies and Expression Analysis (LTEA) Assay for Nuclear Factor Kappa B Subunit 1 (NFKB1) using HepaRG (AID 2283521)
Summary of the method: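 Differentiated human HepaRG cells in serum-free induction medium with 0.5% DMSO were exposed for 48 h to eight half-log concentrations, top 100 uM, in duplicate. NFKB1 mRNA measured by Fluidigm TaqMan qRT-PCR, normalised to ACTB, GAPDH and POLR2A; bidirectional fit versus DMSO.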

[8] = read-out: Protein phosphatase 2A (PPP2R4), PTPA (gene 5524); assay: LTEA_HepaRG_PPP2R4: Life Technologies and Expression Analysis (LTEA) Assay for Protein phosphatase 2A (PPP2R4) using HepaRG (AID 2283522)
Summary of the method: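 Differentiated HepaRG cells in serum-free induction medium were exposed in duplicate for 48 h to eight concentrations, top 100 uM with half-log dilutions, in 0.5% DMSO. PPP2R4 mRNA was quantified by TaqMan qRT-PCR, normalized to ACTB, GAPDH and POLR2A.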

[9] = read-out: Phosphatase and tensin (PTEN), PTEN (gene 5728); assay: LTEA_HepaRG_PTEN: Life Technologies and Expression Analysis (LTEA) Assay for Phosphatase and tensin (PTEN) using HepaRG (AID 2283523)
Summary of the method: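 Read-out is PTEN transcript level by multiplexed TaqMan qRT-PCR after 48 h chemical treatment of human HepaRG cultures in serum-free induction medium. Concentrations spanned 100 uM downward in half-log steps, 0.5% DMSO throughout; activity fitted in both directions against vehicle.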

Measured: AC50

Chain of Nuclear factor NF-kappa-B p105 subunit (Homo sapiens) (P19838 whole entry, looked up): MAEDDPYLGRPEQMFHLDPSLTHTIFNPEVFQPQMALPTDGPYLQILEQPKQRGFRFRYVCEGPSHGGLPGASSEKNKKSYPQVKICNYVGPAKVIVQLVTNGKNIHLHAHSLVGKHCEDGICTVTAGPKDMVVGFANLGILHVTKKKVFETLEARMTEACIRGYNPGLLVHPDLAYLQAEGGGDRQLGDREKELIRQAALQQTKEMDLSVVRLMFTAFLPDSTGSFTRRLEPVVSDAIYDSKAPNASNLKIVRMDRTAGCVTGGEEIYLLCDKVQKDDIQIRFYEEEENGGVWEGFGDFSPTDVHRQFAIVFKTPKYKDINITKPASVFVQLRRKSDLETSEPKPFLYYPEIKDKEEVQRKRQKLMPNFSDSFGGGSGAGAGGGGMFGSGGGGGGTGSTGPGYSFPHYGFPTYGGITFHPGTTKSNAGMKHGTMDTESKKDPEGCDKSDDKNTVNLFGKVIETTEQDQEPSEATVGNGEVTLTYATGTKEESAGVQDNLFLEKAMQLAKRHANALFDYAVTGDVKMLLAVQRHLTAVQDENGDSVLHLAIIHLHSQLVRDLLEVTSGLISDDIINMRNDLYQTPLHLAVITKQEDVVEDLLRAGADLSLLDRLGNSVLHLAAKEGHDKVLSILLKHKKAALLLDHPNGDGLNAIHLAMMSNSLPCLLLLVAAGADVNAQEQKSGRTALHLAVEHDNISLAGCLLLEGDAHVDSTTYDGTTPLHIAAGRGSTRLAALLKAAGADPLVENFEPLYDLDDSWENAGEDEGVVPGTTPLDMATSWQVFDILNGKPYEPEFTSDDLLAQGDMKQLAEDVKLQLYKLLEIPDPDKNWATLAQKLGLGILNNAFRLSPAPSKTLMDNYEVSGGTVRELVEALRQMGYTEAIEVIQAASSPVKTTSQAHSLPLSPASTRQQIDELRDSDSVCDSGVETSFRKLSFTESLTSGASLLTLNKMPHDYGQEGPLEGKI

Cn1cnc2c1c(=O)[nH]c(=O)n2C
inactive: all assays above

CC(=O)OC1CC(C)OC(C)O1 (stereo not given)
inactive: all assays above

Oc1ccc(O)cc1
inactive: all assays above

CSc1ccc(Oc2ccc(S(N)(=O)=O)cc2CN(C)C)cc1C
active: [2] 77 µM | [6] 72.7 µM
inactive: all other assays above

COC(=O)CCCC(=O)OC
inactive: all assays above

CC(C)COC(=O)CCCCC(=O)OCC(C)C
inactive: all assays above

CC(C)c1cccc(C(C)C)c1
inactive: all assays above

O=NO
inactive: all assays above

O=C(O)CN(CC(=O)O)CC(=O)O
inactive: all assays above

CCCCCCCCCCCCCCCCO
inactive: all assays above

CCC(C)N(C)C(=O)c1cc2ccccc2c(-c2ccccc2Cl)n1 (stereo not given)
active: MYC, MYC (gene 4609) 31.8 µM | [6] 13.1 µM
inactive: all other assays above

c1ccc2occc2c1
inactive: all assays above

O=C(O)CC(O)(CC(=O)O)C(=O)O
inactive: all assays above

CCCC(=O)O
inactive: all assays above

CCCCCCC(C=O)=Cc1ccccc1
inactive: all assays above

OCC(CO)n1cnc(-c2ccc(F)cc2)c1-c1ccnc(Oc2ccccc2)n1
active: [5] 13.5 µM
inactive: all other assays above

CC(=O)S[C@H](C(=O)N[C@H]1Cc2ccccc2[C@H]2CCC[C@@H](C(=O)O)N2C1=O)C(C)C
inactive: all assays above

CS(=O)(=O)c1ccc([C@@H](C[C@H]2CCC(=O)C2)C(=O)Nc2cnccn2)cc1Cl
inactive: [4] | [6]
active: [1] 1.08 µM | [2] 0.934 µM | [3] 1.41 µM | MYC, MYC (gene 4609) 1.14 µM | [5] 1.16 µM | [7] 1.38 µM | [8] 0.49 µM | [9] 10.1 µM

O=[Si]=O
inactive: all assays above

CCCCC(CC)COC(=O)CCCCCCCC(=O)OCC(CC)CCCC (stereo not given)
inactive: all assays above
